This is an account of results in PubChem BioAssay (NCI).

Compounds without any hit were thinned out: in the full panel of roughly 83,000, 20% have a hit.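 Single-dose data. Exposure time 48 hours. Values below 10 considered active.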 Calls of active or inactive are those of the source.

The test concerns SW-620 colon. The test is described as follows: NCI-60 one-dose screen, 48 h (100 = growth as untreated, 0 = no growth, -100 = all killed). Conditions: 10 µM unless noted. On the procedure:
Growth inhibition of the SW-620 human tumor cell line is measured as a screen for anti-cancer activity. Cells are grown in 96 well plates and exposed to the test compound for 48 hours. Compounds are tested at a single concentration, which is 10^-5 M for most compounds. The reported endpoint is percent growth (GI% or GIPRCNT), where numbers from 0 - 100% represent growth inhibition, and numbers from -100% - 0 represent cell death. For example, a value of 40 represents 60% growth inhibition. A value of 0 means no net growth occurred over the course of the experiment. A value of -40 indicates 40% of cells at the beginning of the experiment died by the end of the experiment. A value of -100 means all cells are dead at the end of the experiment.
NCI-60 Human Tumor Cell Lines Screen was performed using the standard one-dose NCI protocol, which is described in more detail at https://dtp.cancer.gov/discovery_development/nci-60/default.htm.
Compounds with GIPRCNT values below 10 were considered active. Activity score was based on GIPRCNT using the following formula: […]
Score is 0 for GIPRCNT values of 100 or above, 50 for GIPRCNT values of 0, and 100 for GIPRCNT values of -100.
`CCOC(=O)NN1CC(O)=C(c2nc(-c3ccc(Br)cc3)cs2)C1=N`: the growth is 107% (inactive).

Consider `CCCC(O)Cn1ncc(C(=O)OCC)c1NC(=O)NCc1cccc(F)c1` (stereo not given), for which the growth was 107% (inactive).

For `CCOc1ccc(NC(=O)c2cc(OC)c(OC)c(OC)c2)cc1`, the growth is 31.6% (inactive).

Regarding `Cc1cccc(N2CCN(C(=S)c3ccc4c(c3)OCO4)CC2)c1`, the growth was 8.2% (active).

On to `O=C1c2cccnc2C(=O)c2c1c(C(=O)OCCCN1CCCCC1)c1ccccn21`, for which the growth was -60.1% (active).

Consider `CC(C)[C@@]12C[C@@H](OC(=O)COC(=O)c3ccccc3)[C@@](C)(O1)[C@@H]1CC[C@@H](C)[C@H]1[C@@H]2OC(=O)/C=C/c1ccccc1`, for which the growth was 100% (inactive).

As to `C#CC#CC#CC#CC#CC#CC#CC#CCC1OCC(COC(=O)O[C@@H](C(=O)O[C@H]2C[C@@]3(O)[C@@H](OC(=O)c4ccccc4)[C@@H]4[C@]5(OC(C)=O)CO[C@@H]5C[C@H](O)[C@@]4(C)C(=O)[C@H](OC(C)=O)C(=C2C)C3(C)C)[C@@H](NC(=O)c2ccccc2)c2ccccc2)O1` (stereo not given in full), the growth is 24.1% (inactive).

Consider `O=C(Nc1ccccc1)c1sc(-c2ccccc2)cc1O`, for which the growth is 102% (inactive).

On to `CN(Cc1cnc2nc(N)nc(N)c2n1)c1c(Cl)cc(C(=O)NC(CCC(=O)O)C(=O)O)cc1Cl` (stereo not given), for which the growth was 29.1% (inactive).

For the compound `N#Cc1c(-c2ccccc2)cc(-c2ccccc2)n(CCCC(=O)NO)c1=O`, the growth is 17.3% (inactive).

As to `CC(=O)N/C(=C1/OC(C(O)C(O)C(O)CO)CN1C)[P+](c1ccccc1)(c1ccccc1)c1ccccc1` (stereo not given), the growth was 104% (inactive).

With `CCOc1ccc(/C=N\N=C\c2ccc(OCC)cc2)cc1`, the growth is 52.8% (inactive).

In the case of `CCCCCCCCn1ccc2cc(NC(=O)Cn3cc(CN4CCCCCC4)nn3)ccc21`, the growth was -78.3% (active).

In the case of `O=C(/C=C/c1ccccc1)Nc1ncc(Cc2ccccc2)s1`, the growth is 24.6% (inactive).

For `O=C(CCCCCCN1CC(=O)N2[C@@H](C3CCCCC3)c3[nH]c4ccccc4c3C[C@H]2C1=O)NO`, the growth was 47% (inactive).

In the case of `COc1cc2c(/C=C3\C(=O)Nc4ccccc43)c(C(=O)O)[nH]c2cc1C`, the growth was 120% (inactive).

Regarding `COc1ccc(-c2cn(-c3ccc(Cl)cc3)c(SCC(=O)c3ccc([N+](=O)[O-])cc3)n2)cc1`, the growth was 86.1% (inactive).

With `CCN(CC)c1ccc(/C=N\NC(=O)c2cccc(Nc3ccnc(C(F)(F)F)c3)c2)c(O)c1`, the growth is 35.4% (inactive).

As to `O=C1OCC2=C1C(c1cccc(C(F)(F)F)c1)c1cc3c(cc1N2CCO)OCO3` (stereo not given), the growth is 23.3% (inactive).

`COc1cc(/C=N/Nc2ccccc2F)cc(OC)c1OC`: the growth was 93.6% (inactive).

Consider `COc1cc(C2Cc3ncccc3-c3[nH]c(=O)c4cccnc4c32)cc(OC)c1OC` (stereo not given), for which the growth is 26.7% (inactive).

Turning to `COc1cc2c(c(OC)c1OC)C(=O)CC(c1cccc(NC(=O)c3ccccc3Br)c1)O2` (stereo not given), the growth is 97.3% (inactive).

Take `COc1cc(C2C3=C(COC3=O)N(CCO)c3cc4c(cc32)OCCO4)cc(OC)c1OC` (stereo not given): the growth is 11.9% (inactive).

For the compound `C/C(=N\Nc1nc(C)cs1)c1cc2ccccc2o1`, the growth is 100% (inactive).

Take `CCOC(=O)C/C(=N\Nc1cc(=O)[nH]c2ccc(Cl)cc12)C(=O)OCC`: the growth was 93.8% (inactive).

Regarding `Cc1ccc(C(=O)c2ccc(CC(=O)N/N=C/c3ccc(O)cc3O)n2C)cc1`, the growth is 42.2% (inactive).

In the case of `Cc1[nH]c(C(=O)Nc2ccc(C(N)=O)cc2NC(C)C)c(Cl)c1Cl`, the growth was 96.1% (inactive).

`C#CC#CC#CC#CC#CC#CC#CC#CC[C@H]1OC[C@@H](COC(=O)O[C@@H](C(=O)O[C@H]2C[C@@]3(O)[C@@H](OC(=O)c4ccccc4)[C@@H]4[C@]5(OC(C)=O)CO[C@@H]5C[C@H](O)[C@@]4(C)C(=O)[C@H](OC(C)=O)C(=C2C)C3(C)C)[C@@H](NC(=O)c2ccccc2)c2ccccc2)O1`: the growth is 42.4% (inactive).

As to `COc1cccc2c(N=NC(=O)c3ccc(S(N)(=O)=O)cc3)c(O)[nH]c12`, the growth was 94.8% (inactive).

As for `CN1CCN(Cc2ccc(NC(=O)c3cncc(C#Cc4cnn5ccccc45)c3)cc2C(F)(F)F)CC1`, the growth is -14.3% (active).

On to `C#CCOc1ccc2ncnc(Nc3cccc(NC(=O)CCl)c3)c2c1`, for which the growth is 33.5% (inactive).

On to `COc1ccc(/C=C/C(=O)c2ccc(NC(=O)CSc3nnc(-c4cc(-c5ccccc5)nc5ccccc45)n3-c3ccccc3)cc2)cc1`, for which the growth was 96.6% (inactive).

Regarding `CCc1ccc(CCC(=O)Nc2ncc(Cc3ccc(Cl)cc3)s2)o1`, the growth was 18.6% (inactive).

Consider `CCOC(=O)C1=C(C)N=C2SC=C(c3ccccc3)N2[C@H]1c1cn[nH]c1-c1ccc(Cl)cc1`, for which the growth was 37.7% (inactive).

Turning to `CC1(C)O[C@H]2OC3CCC(=O)CC3(O)[C@H]2O1` (stereo not given in full), the growth was 105% (inactive).

In the case of `O=C(CSc1nc2ccc([N+](=O)[O-])cc2[nH]1)Nc1ccc(Br)cc1`, the growth was 74.5% (inactive).

In the case of `S=c1ssnc1-c1cccs1`, the growth is 83.7% (inactive).

Take `NC(=S)N/N=C/c1cn(-c2ccccc2)nc1-c1cc2ccccc2oc1=O`: the growth is 22.7% (inactive).

Take `O=C1C(Cl)=C(NCCN2CCOCC2)C(=O)c2ncccc21`: the growth is -29.5% (active).

For the compound `O=C1c2cc3c(cc2-c2c1c1ccc(Cl)cc1c(=O)n2C[C@H](O)CO)OCO3`, the growth was -4.07% (active).
